This passage reports Potency and activity change, negative = inhibition results from PubChem BioAssay (NCATS).

The structures appear in SMILES notation. Records with an inconclusive call do not appear. Entries that show only a call come without a potency. Calls of active or inactive are those of the source. Calls follow the shape of the dose curve; as a rule, active = well fitted inhibition curve with a large enough effect; inconclusive = small, poorly fitted or top-dose-only effect; inactive = no such curve, though single readings can be large or run the other way. Numbered stars: 1 amine (or outer) side, 2 acyl side, 3 side chain; on linkers, the order of the positions; unused ones are H or OH. Bridge positions count the residues as written; N and C are the ends. Square brackets hold non-standard residues; d marks the D form. Peptide text beside a SMILES is read from it. ξ: configuration not given here. X2 = CC(C)=CCc1cc(C(O)C(N[*:1])C(=O)[*:2])ccc1O; ξLac(3-iPr) = CC(C)CC(O)C(=O)O; NMeV = CN[CH](C(=O)O)C(C)C; X4 = O=C(CCC[*:2])[*:1]; βAla = NCCC(=O)O

In the test the target is Retinaldehyde dehydrogenase 3 (Homo sapiens) (UniProt P47895). Briefly: qHTS for Inhibitors of the Aldehyde Dehydrogenase Family (ALDH1A3) Primary screen (AID 2061315). Particulars: ALDH inhibition qHTS; series mostly up to 56 µM. On the technique in general: qHTS replaces the single test concentration by a dilution series.
As to `CC[C@H](C)[C@@H]1NC(=O)[C@H](Cc2ccc(OC)cc2)NC(=O)CCCSC[C@@H](C(=O)N2CCC[C@H]2C(=O)N[C@@H](CC(C)C)C(=O)NCC(N)=O)NC(=O)[C@H](CC(N)=O)NC(=O)[C@H](CCC(N)=O)NC1=O` (Y(Me)IQNCPLG-NH2; linker N-5 via X4), the Potency entry is “inactive”.

As to `Cc1ccc2c(Nc3ccc(Cl)cc3)nccc2c1Nc1ncccc1-c1ncnc2nc[nH]c12`, the Potency result is “inactive”. For the molecule `C[C@H](N)C(=O)N[C@@H](Cc1ccc(O)cc1)C(=O)N1CCC[C@H]1C(=O)NCC(=O)N[C@@H](CCCCN)C(=O)N[C@@H](Cc1ccccc1)C(N)=O`, the activity change, negative = inhibition is -9.63% [at 11.2 µM] (inactive). In the case of `COc1ccc(C2C(C(=O)O)C(C(=O)O)C2c2ccc(OC)cc2O[C@@H]2O[C@H](CO)[C@@H](O)[C@H](O)[C@H]2O)c(O[C@@H]2O[C@H](CO)[C@@H](O)[C@H](O)[C@H]2O)c1` (some centres not stated), the Potency result was “inactive”. Still for that read-out and setting: to `CC(C)CC1OC(=O)C2CCCN2C(=O)CCNC(=O)C(Cc2ccccc2)NC(=O)C(C(C)C)N(C)C(=O)C(C(C)C)N(C)C1=O` (configuration not stated) (cyclo([ξLac(3-iPr)][NMeV][NMeV]F[βAla]P); configuration not given here) belongs “inactive”. Regarding `OC[C@@]1(O)CO[C@@H](OC[C@H]2O[C@@H](OCc3ccccc3)[C@H](O)[C@@H](O)[C@@H]2O)[C@@H]1O`, the Potency result was “inactive”. Same read-out and setting: to `C=C1C(=O)O[C@@H]2/C=C(\C)CC/C=C(\C(=O)O[C@@H]3O[C@H](CO)[C@@H](O)[C@H](O)[C@H]3O)CC[C@@H]12` belongs “inactive”. Same read-out and setting: to `COc1c(N2CC3CCCNC3C2)c(F)cc2c(=O)c(C(=O)O)cn(C3CC3)c12` (configuration not stated) belongs “inactive”; to `CC(C)CC[C@@H](O)[C@](C)(O)[C@H]1CC[C@@]2(O)C3=CC(=O)[C@@H]4C[C@@H](O)[C@@H](O)C[C@]4(C)[C@H]3CC[C@]12C`, “inactive”; to `CC(=O)c1[nH]cc(CCC(=O)O)c1CC(=O)O`, “inactive”. Still for that read-out and setting: to `CC[C@H]1OC(=O)[C@H](C)[C@@H](O[C@H]2C[C@@](C)(OC)[C@@H](O)[C@H](C)O2)[C@H](C)[C@@H](O[C@H]2O[C@H](C)C[C@H](N(C)C)[C@H]2O)[C@](C)(O)C[C@@H](C)C(=O)[C@H](C)[C@@H](O)[C@]1(C)O` belongs “inactive”.

For `CC1=CC(=O)CC2C1(O)CCC(C)C21CC(c2ccoc2)OC1=O` (configuration not stated), the Potency entry was “inactive”.

Regarding `O=C(OCC(O)CO[C@@H]1O[C@H](C(=O)O)[C@@H](O)[C@H](O)[C@H]1O)c1ccccc1` (some centres not stated), the Potency result was “inactive”. On the same count and under the same terms, to `CCc1cc(CN2CC(C(=O)O)C2)sc1-c1noc(-c2ccc(Oc3ccccc3)cc2)n1` belongs “inactive”.

`CC(C)=CCc1cc(C(O)C2NC(=O)CNC(=O)C(Cc3c[nH]c4ccccc34)NC(=O)C3CCCN3C(=O)CNC(=O)C(C(C)C)NC(=O)CNC2=O)ccc1O` (configuration not stated) (cyclo(G[X2]GVGPW); configuration not given here): the Potency entry is “inactive”. `C[C@@H]1O[C@@H](O[C@H]2[C@H](OC(=O)[C@]34CCC(C)(C)C[C@H]3C3=CCC5[C@@]6(C)C[C@H](O)[C@H](O[C@@H]7O[C@H](CO)[C@@H](O)[C@H](O)[C@H]7O)[C@@](C)(CO)C6[C@H](O)C[C@@]5(C)[C@]3(C)C[C@H]4O)OC[C@H](O)[C@@H]2O)[C@H](O)[C@H](O)[C@H]1O[C@@H]1OC[C@@H](O)[C@H](O[C@H]2OC[C@](O)(CO)[C@H]2O)[C@H]1O` (some centres not stated): the activity change, negative = inhibition is -7.49% [at 11.2 µM] (inactive). For the molecule `COC1CC(OC2CCC3(C)C(=CCC4C3C(OC(C)=O)C(OC(=O)/C=C/c3ccccc3)C3(C)C(C(C)O)CCC43O)C2)OC(C)C1OC1CC(OC)C(OC2OC(C)C(OC3OC(CO)C(O)C(O)C3O)C(OC)C2O)C(C)O1` (configuration not stated), the activity change, negative = inhibition was 9.46% [at 11.2 µM] (inactive). For `C=C1C(OC(C)=O)C(=O)C2C(C)(C)C(OC(C)=O)CCC2(C)C1CC(OC(C)=O)/C(C)=C/COC(C)=O` (configuration not stated), the Potency result was “inactive”. Same read-out and setting: to `C[C@@H]1CCC2C(C)(C)[C@H](O)CC[C@]2(C)[C@@]12Cc1c(O)cc3c(c1O2)CN([C@@H](CCC(=O)O)C(=O)O)C3=O` (some centres not stated) belongs “inactive”; to `CC1[C@@H](O)[C@@H](O)C2[C@]3(C)C(C[C@H]4OC(=O)[C@H](O)[C@]1(O)[C@@]24C)C(C)(O)C[C@H](O)[C@H]3O` (some centres not stated), “inactive”. Same read-out and setting: to `C=C1CC[C@@H]2[C@](C)(CO)[C@H](O)CC[C@@]2(C)[C@@H]1C/C=C1/C(=O)OC[C@@H]1O` belongs “inactive”; to `C=CC(C)(O)C(O)CC1C(C)(O)C(O)C(O)C2C(C)(C)CCCC21C` (configuration not stated), “inactive”.
